Test results as given in PubChem BioAssay (NCATS).
Where “and” joins values, the source holds several entries; their conditions need not be identical. Identical values can stand only once. Inconclusive results are not listed. Unmarked numbers belong to inactive results. Calls of active or inactive are those of the source. Calls follow the shape of the dose curve; as a rule, active = well fitted curve in the direction sought with a large enough effect; inconclusive = small, poorly fitted or top-dose-only effect, or another doubt; inactive = no such curve, though single readings can be large or run the other way.

Assay: qHTS Assay for Identifying Gametocytocidal Compounds (AID 743244);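 as to max response: actives lower the fluorescent signal which means gametocytes are killed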
Conditions: P. falciparum 3D7 stage III-V gametocytes, alamarBlue, 72 h; max response: stronger effect = lower value
In short: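 P. falciparum 3D7 stage III–V gametocytes (20,000 cells/well) were exposed to compounds for 72 h at 37 °C, 5% CO2. AlamarBlue was then added for 24 h; decreased resorufin fluorescence (Ex 525/Em 598 nm) indicated loss of viability.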
% is scaled to controls: 0 for no effect and ±100 for the full control effect; potency is read from the fitted curve at half-maximal effect.

SMILES	Potency	max response
CC1(C)O[C@@H]2C[C@H]3[C@@H]4CCC5=CC(=O)CC[C@]5(C)[C@@]4(F)[C@@H](O)C[C@]3(C)[C@]2(C(=O)CCl)O1	8.91 µM (active)	
O=C(Nc1ccc(Oc2ccc(Cl)cc2)c(Cl)c1)c1cc(I)cc(I)c1O		-9.6%
CC1(C)O[C@@H]2C[C@H]3[C@@H]4C[C@H](F)C5=CC(=O)CC[C@]5(C)[C@H]4[C@@H](O)C[C@]3(C)[C@]2(C(=O)CO)O1		1.24%
CC(Cc1cccc(C(F)(F)F)c1)NCCOC(=O)c1ccccc1 (configuration not stated)		8%
C[C@H](CCC(=O)O)[C@H]1CC[C@H]2[C@@H]3C(=O)C[C@@H]4CC(=O)CC[C@]4(C)[C@H]3CC(=O)[C@]12C		6.84%
CCOc1ccc(Cc2nccc3cc(OCC)c(OCC)cc23)cc1OCC		10.4%
C[C@]12C=CC(=O)C=C1CC[C@@H]1[C@@H]2[C@@H](O)C[C@@]2(C)[C@H]1CC[C@]2(O)C(=O)CO		0.844%
CC(=O)OCC(=O)NCCCOc1cccc(CN2CCCCC2)c1		8.95% and 5.62%
O=C(Nc1ccc(Cl)c(Cl)c1)C1CC1		14%
O=c1[nH]c(=O)n([C@H]2CCCO2)cc1F		-0.456%
CC(C)(CO)[C@@H](O)C(=O)NCCCO		14.7%
C#C[C@]1(O)CC[C@H]2[C@@H]3CCC4=CC(=O)CC[C@@H]4[C@H]3CC[C@@]21C		8.68%
CN1CCN(C(c2ccccc2)c2ccccc2)CC1		-1.32%
CC(C)=CCC1C(=O)N(c2ccccc2)N(c2ccccc2)C1=O		-12.9%
CN1[C@@H]2CC[C@H]1CC(OC(=O)c1c[nH]c3ccccc13)C2 (some centres not stated)		7.82%
CC(=O)N/N=C/c1ccc([N+](=O)[O-])o1	31.6 µM (active)	
CCCC(=O)Nc1ccc(OCC(O)CNC(C)C)c(C(C)=O)c1 (configuration not stated)		19.2%
CC(=O)N(O)CCCCCNC(=O)CCC(=O)N(O)CCCCCNC(=O)CCC(=O)N(O)CCCCCN		17.5%
CC(=O)[C@H]1CC[C@H]2[C@@H]3C[C@H](C)C4=CC(=O)CC[C@]4(C)[C@H]3[C@@H](O)C[C@]12C		9.78%

SMILES	Potency	max response
C/C=C/c1ccc(OC)cc1		16%
Cc1cccn2c(=O)c(-c3nnn[nH]3)cnc12		-1.77%
O=c1[nH]c(=O)n([C@H]2C[C@H](O)[C@@H](CO)O2)cc1C(F)(F)F		15%
COc1ccc(C2C(=O)c3ccccc3C2=O)cc1		5.04%
CC1(C)O[C@@H]2[C@@H](CO[C@@]3(COS(N)(=O)=O)OC(C)(C)O[C@@H]23)O1		4.37%
CN=C(NC#N)NCCSCc1csc(N=C(N)N)n1		5.67%
CCCCCCCCCCCCCCCCOP(=O)([O-])OCC[N+](C)(C)C		-10.8%
CCN(CC)CCOC(=O)C(c1ccccc1)C1CCCCC1 (configuration not stated)		15%
CCn1cc(C(=O)O)c(=O)c2cnc(N3CCCC3)nc21		-1.94%
O=c1c(-c2ccccc2)c1-c1ccccc1	3.98 µM (active)	
CCN(CCCc1ccccc1)CCCc1ccccc1		0.141%
C/C=C(/C(=C/C)c1ccc(O)cc1)c1ccc(O)cc1		-1.19%
O=C(COc1ccc(Cl)cc1)N1CCN(Cc2ccc3c(c2)OCO3)CC1		-7.26%
CC(=O)c1ccc2c(c1)N(CCCN1CCC(CCO)CC1)c1ccccc1S2		-4.88%
NC(=O)c1cc[n+](CC2=C(C(=O)[O-])N3C(=O)[C@@H](NC(=O)Cc4cccs4)[C@H]3SC2)cc1		1.11%
CCCSS/C(CCO)=C(\C)N(C=O)Cc1cnc(C)nc1N		2.02%
COc1cc(OC)cc(OC)c1		0.294%
NCCc1ccn[nH]1		5.14%
